Experimental data from PubChem BioAssay (Tox21).
Results filed as inconclusive are left out. Active and inactive are the calls of the source. Calls come from the whole dose curve; as a rule, active = well fitted cell-killing curve with a large enough effect in the repeat runs; inconclusive = weak or mixed curves, or effect the other way; inactive = flat fitted curve, though single readings scatter.

assay: cAMP Responsive Elements (CRE) small molecule agonists, cell-based qHTS assay: qHTS cell viability counter screen (AID 2060914); conditions: CRE-bla HEK293T viability, CellTiter-Glo luminescence, 5 h; series mostly up to 92.4 µM; activity change, negative = cytotoxicity: at the top concentration;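 note: viability read after 3 h of compound exposure; nearly all actives have a fitted effect of over 50% in size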
Excerpt: National Center for Advancing Translational Sciences [NCATS]
Division of Preclinical Innovation [DPI]
U.S. Environmental Protection Agency [EPA]
National Institutes of Environmental Health Sciences [NIEHS]
National Toxicology Program [NTP]
U.S. Food and Drug Administration [FDA]
CREB (cyclic-AMP Responsive Element Binding Protein) is a cellular transcription factor. It binds to certain DNA sequences called cAMP Responsive Elements (CRE) and regulates the transcription of the genes. […] This cell line can be used to find agonists/antagonists of the cyclic AMP signaling pathway. The activation of the report gene under culture conditions can be detected by fluorescence intensity. This cell line has been used to screen the Tox21 10K compound library to identify agonists that induce oxidative stress. The cytotoxicity of the Tox21 compound library against the CRE-bla cell line was tested in parallel by measuring the cell viability using CellTiter-Glo assay (Promega, Madison, WI) in the same wells.
Tox21 Assay Protocol Summary:
CRE-bla Hek 293T cells were suspended in assay medium (DMEM containing 10% dialyzed FBS, 0.1 mM NEAA, 1 mM sodium pyruvate and 25 mM HEPES) and dispensed at 2,000 cells/5 uL /well into 1536-well black wall/clear bottom plates using a Multidrop Combi (ThermoFisher Scientific, Waltham, MA) dispenser. After the assay plates were incubated at 37 C/5% CO2 for 18 hrs, 23 nL of compounds dissolved in DMSO, positive controls or DMSO only was transferred to the assay plate by a pintool workstation (Kalypsys, San Diego, CA). After the plates were incubated at 37 C/5% CO2 for 3 hrs, 1 uL of LiveBLAzer B/G FRET substrate (Invitrogen, Carlsbad, CA) was added to each well using Bioraptr Flying Reagent Dispenser (FRD, Aurora Discovery, San Diego, CA). The plates were incubated at room temperature for 2 h, then fluorescence intensities were measured using an Envision plate reader (PerkinElmer, Shelton, CT) at Excitation 405nm, Emission 460nm and 530nm. The % activity was determined from the ratio of 460nm/530nm. For cell viability readout that measures cytotoxicity, 4 uL /well of CellTiter-Glo reagent was added into the assay plates using Bioraptr FRD. After 30 min incubation at room temperature, the luminescence intensity in the assay plates was measured using a ViewLux (PerkinElmer, Shelton, CT) plate reader.
% is set by controls: 0 for no effect and ±100 for the full control effect.

Row | Structure (SMILES) | activity change, negative = cytotoxicity | Potency
1 | COc1cc(C(=S)N2CCOCC2)ccc1O | -10.8% [at 42.5 µM] (inactive) | –
2 | O=C1C(CCS(=O)c2ccccc2)C(=O)N(c2ccccc2)N1c1ccccc1 (stereo not given) | 1.17% [at 42.5 µM] (inactive) | –
3 | CC(C)C(=O)Nc1ccc([N+](=O)[O-])c(C(F)(F)F)c1 | – | inactive
4 | CCc1oc2ccccc2c1C(=O)c1cc(Br)c(O)c(Br)c1 | -6.2% [at 42.5 µM] (inactive) | –
5 | CC(C)CCCCCOC(=O)CCS | 0.14% (inactive) | –
6 | Cc1c(-c2ccccc2)oc2c(C(=O)OCCN3CCCCC3)cccc2c1=O | 9.27% [at 42.5 µM] (inactive) | –
7 | Cc1cc(C)cc(N)c1 | 7.9% (inactive) | –
8 | CCOC(=O)C(C)(C)C | 0.796% (inactive) | –
9 | CC(C)C/C=C(\C=O)c1ccccc1 | -14% (inactive) | –
10 | CC(=O)/C=C/c1ccco1 | -0.393% (inactive) | –
11 | Cc1oncc1C(=O)Nc1ccc(C(F)(F)F)cc1 | – | inactive
12 | Cc1cccc(O)c1C | – | inactive
13 | O=C1CCC/C=C\CCCCCCCCCC1 | -1.34% (inactive) | –
14 | O=C(O)Cc1ccccc1Oc1ccc(Cl)cc1Cl | 8.37% [at 42.5 µM] (inactive) | –
15 | CC(=O)CC(=O)Nc1ccc2[nH]c(=O)[nH]c2c1 | 3.52% (inactive) | –
16 | Cc1ncc([N+](=O)[O-])n1CC(O)CCl (stereo not given) | -10.6% [at 42.5 µM] (inactive) | –
17 | C1CCN(CN2CCCCC2)CC1 | 0.294% (inactive) | –
18 | CCC(=O)CC(C)CC (stereo not given) | 6.36% [at 0.349 µM] (inactive) | –
19 | CCCC(=O)CC | -10.5% (inactive) | –
20 | C=C(C)C(=O)O[C@H]1C[C@@H]2CC[C@@]1(C)C2(C)C | – | inactive

Row | Structure (SMILES) | activity change, negative = cytotoxicity | Potency
21 | NC(N)=NS(=O)(=O)c1ccc(N)cc1 | 0.886% [at 42.5 µM] (inactive) | –
22 | CCOc1cc(OCC)c(C(=O)CCC(=O)O)cc1OCC | 16.6% [at 42.5 µM] (inactive) | –
23 | Nc1c(Br)cc([N+](=O)[O-])cc1Br | -12.7% (inactive) | –
24 | O=C1CCCCCCCCCCCC(=O)OCCO1 | -16.2% (inactive) | –
25 | O=C(Nc1ccccc1SSc1ccccc1NC(=O)c1ccccc1)c1ccccc1 | – | inactive
26 | O=C(O)C1(C(=O)Nc2ccc(Cl)cc2Cl)CC1 | 1.87% (inactive) | –
27 | CCOC(=O)COc1cc(-n2ncc(C(F)(F)F)c(C)c2=O)c(F)cc1Cl | 4.5% (inactive) | –
28 | CCCCCCCCCI | -2.74% (inactive) | –
29 | COc1ccccc1OCCNCC(O)COc1cccc2[nH]c3ccccc3c12 (stereo not given) | -4.08% [at 42.5 µM] (inactive) | –
30 | CC[C@]12CCCN3CCc4c(n(c5ccccc45)[C@@](O)(C(=O)OC)C1)[C@@H]32 | – | inactive
31 | O=C1CCC(C2CCCCC2)CC1 | 0.309% (inactive) | –
32 | Cc1occc1SSc1ccoc1C | 3.21% (inactive) | –
33 | CCOC(C)(C)C | 0.443% (inactive) | –
34 | Clc1cccnc1 | 2.98% (inactive) | –
35 | NCC[C@H](O)C(=O)N[C@@H]1C[C@H](N)[C@@H](O[C@H]2O[C@H](CN)[C@@H](O)[C@H](O)[C@H]2O)[C@H](O)[C@H]1O[C@H]1O[C@H](CO)[C@@H](O)[C@H](N)[C@H]1O | -8.14% [at 0.349 µM] (inactive) | –
36 | CNC(=O)Nc1ccc(Cl)c(Cl)c1 | -7.8% (inactive) | –
37 | CCCCOC(=O)C(C)OC(=O)CCC (stereo not given) | 7.87% (inactive) | –
38 | O=C(CC(=O)c1ccccc1)c1ccccc1 | -11.1% (inactive) | –
39 | N#CCC(=O)NN | 2.21% [at 42.5 µM] (inactive) | –
40 | C[C@]1(Cn2ccnn2)[C@H](C(=O)O)N2C(=O)C[C@H]2S1(=O)=O | -11% [at 42.5 µM] (inactive) | –
